# Measurements taken from PubChem BioAssay (EPA / NIEHS).
# Results filed as inconclusive are left out. More than one record can exist for a structure, and the calls need not agree. Activity calls are given as the source filed them. How the source made its calls: active means hit-call score of the fitted dose curve at least 0.9, where 1 is the maximum; inconclusive means response in the unintended direction; inactive means score below 0.9.
# System: zebrafish Estrogen Receptor (ESR2A), gene 317734
# Test: ATG_zfER2a_XSP1: Attagene TRANS-FACTORIAL Multi-Species (XSP1) HepG2 Assay for zebrafish Estrogen Receptor (ESR2A) (AID 2283778)
# Protocol: ATG_XSP1_multi-species_TRANS is a cell-based, multiplexed assay created by modifying the existing Attagene TRANS-FACTORIAL system to include a panel of nuclear receptors from some or all the following species: human (Homo sapiens), mouse (Mus musculus), frog (Xenopus laevis), zebrafish (Danio rerio), chicken (Gallus gallus), and turtle (Chrysemys picta). The […] format uses HepG2, a human liver cell line, with measurements taken at 24 hours after chemical dosing in a 24-well plate. Xsp1 included 3 nM 6-alpha-fluorotestosterone to partially stimulate the androgen receptor.ATG_zfER2a_XSP1 is one of 29 assay components measured or calculated from the ATG_XSP1_multi-species_TRANS assay. It is designed to make measurements of mRNA induction, a form of inducible reporter, as detected with fluorescence intensity signals by Reverse transcription polymerase chain reaction (RT-PCR) and Capillary electrophoresis technology.The assay endpoint ATG_zfER2a_XSP1 was analyzed in the positive analysis fitting direction relative to DMSO as the negative control and baseline of activity. Using a type of inducible reporter, measures of mRNA for gain-of-signal activity can be used to understand the reporter gene at the transcription factor-level as they relate to the gene ER. Furthermore, this assay endpoint can be referred to as a primary readout, because this assay has produced multiple assay endpoints where this one serves a reporter gene function. To generalize the intended target to other relatable targets, this assay endpoint is annotated to the nuclear receptor intended target family, where the subfamily is steroidal.
# Human liver HepG2 cells are transiently transfected with multiple reporter transcription units (MRTUs) in 6-well plates using FuGene 6 reagent (Roche; 3 ml FuGene/1 mg DNA). The MRTU constructs are regulated by a cis-regulating element (promoter). […] A major difference between the CIS and TRANS system is that in CIS activities of endogenous TFs are measured, whereas the TRANS assay evaluates changes in activities of exogenous, chimeric NR-Gal4 proteins. […] At the end of 24 hour incubation, total RNA was isolated using TriZol reagent (Invitrogen). The isolated RNA is then reverse-transcribed using oligo(dT) primer and Mo-MLV reverse transcriptase (Invitrogen) with DNAse I (Ambion) treatment for 30 min. The one-tenth of the produced cDNA was amplified by PCR using Taq DNA polymerase (Invitrogen) and two reporter sequence-specific primers. The PCR products were fluorescently labeled by primer extension with 6-arboxyfluorescein (6-FAM) 5'-labeled reporter sequence-specific primer (2 min at 95 C, 20 s at 68 C and 10 min at 72 C) and these products were digested with 5U of HpaI (New England Biolabs) for 2h at 37 C. The fragments were purified using Qiaquick PCR columns (Qiagen), analyzed on an ABI 3130xL genetic analyzer (Applied Biosystems) with peak positions identified by using a set of X-rhodamine (ROX)-labeled MapMarker1000 molecular weight standards (BioVentures). The raw capillary electrophoresis data was processed using Attagraph software (Attagene).
Compound,outcome,AC50
C=CCOC(Cn1ccnc1)c1ccc(Cl)cc1Cl (stereo unspecified),inactive,
CC1(C)C(C=C(Cl)Cl)C1C(=O)OCc1cccc(Oc2ccccc2)c1 (stereo unspecified),inactive,
CC(C)(c1ccc(O)cc1)c1ccc(O)cc1,,680 nM (active)
Oc1ccc(C(c2ccc(O)cc2)C(Cl)(Cl)Cl)cc1,,106 nM (active)
CC(=O)S[C@@H]1CC2=CC(=O)CC[C@]2(C)[C@H]2CC[C@@]3(C)[C@@H](CC[C@@]34CCC(=O)O4)[C@H]12,inactive,
CC(C)CCCCCCc1ccc(O)cc1,inactive,
CCCCC(CC)COC(=O)c1ccccc1C(=O)O (stereo unspecified),inactive,
O=C(c1ccc(O)cc1O)c1ccc(O)cc1O,,191 nM (active)
C#C[C@]1(O)CC[C@H]2[C@@H]3CCC4=CC(=O)CC[C@@H]4[C@H]3CC[C@@]21CC,inactive,349 nM (active)
CCCCC(CC)CN1C(=O)C2C3C=CC(C3)C2C1=O (stereo unspecified),inactive,
